Among the data in PubChem BioAssay (Tox21) are Potency values, retold here.

Each structure is given as a SMILES string. Results filed as inconclusive are left out. Entries that show only a call come without a potency. Calls of active or inactive are those of the source. Calls follow the shape of the dose curve; as a rule, active = well fitted activation curve with a large enough effect in the repeat runs; inconclusive = weak or mixed curves; inactive = no such curve, though single readings can be large or run the other way. Non-standard residues stand in square brackets, D forms with d. Residues, ends and D or L forms follow the SMILES beside them. *: point of attachment. Sta = CC(C)C[C@H](N)[C@@H](O)CC(=O)O; Isovaleryl = CC(C)CC(=O)*
Potency is read from the fitted curve at half-maximal effect.

This test deals with Nuclear receptor subfamily 1 group I member 2 (Homo sapiens) (UniProt O75469). As to the kind of experiment: Human pregnane X receptor (PXR) small molecule agonists, qHTS assay (AID 1346982). Also: nearly all actives have a fitted effect of over 35% in size. The settings on record: PXR-Luc HepG2, CYP3A4 luciferase reporter, 24 h; series mostly up to 92.4 µM. From the text: National Center for Advancing Translational Sciences [NCATS]
Sequence of Nuclear receptor subfamily 1 group I member 2 (Homo sapiens) (O75469 whole entry, looked up): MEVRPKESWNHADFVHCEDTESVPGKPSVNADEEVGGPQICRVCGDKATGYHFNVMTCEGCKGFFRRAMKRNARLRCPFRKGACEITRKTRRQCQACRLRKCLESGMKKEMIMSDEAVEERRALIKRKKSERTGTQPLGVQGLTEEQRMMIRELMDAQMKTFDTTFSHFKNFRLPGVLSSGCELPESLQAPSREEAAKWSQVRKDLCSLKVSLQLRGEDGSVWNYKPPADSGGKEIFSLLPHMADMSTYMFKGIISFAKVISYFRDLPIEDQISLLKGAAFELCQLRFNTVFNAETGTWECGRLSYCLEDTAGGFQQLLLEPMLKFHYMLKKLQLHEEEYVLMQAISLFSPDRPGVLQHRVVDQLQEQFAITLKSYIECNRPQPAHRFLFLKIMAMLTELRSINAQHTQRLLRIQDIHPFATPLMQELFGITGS
NIH Chemical Genomics Center [NCGC]
U.S. Environmental Protection Agency [EPA]
National Institutes of Environmental Health Sciences [NIEHS]
National Toxicology Program [NTP]
The human pregnane X receptor (hPXR) regulates the expression of several drug metabolizing enzymes and induction of these proteins is a major mechanism for developing drug resistance in cancer. One such key enzyme catalyzing the drug metabolism is cytochrome P450 3A4 (CYP3A4). Changes in CYP3A4 expression affect drug metabolism, thereby reducing the therapeutic efficacy and altering toxicological response to a drug and which finally causes adverse drug interaction. To screen Tox21 libraries for compounds that activate hPXR-mediated CYP3A4 gene expression, PXR-Luc HepG2 cells were used.
PXR-Luc HepG2 cells were dispensed at 2,000 per well in 5uL of assay medium containing 5% charcoal-stripped FBS into white solid bottom 1536-well plates (Corning Life Sciences, Corning, NY) using a Multidrop Combi (Thermo Scientific, Waltham, MA) dispenser. The assay plates were incubated at 37 C and 5% CO2 for 5hr, and then 23nL of compounds dissolved in DMSO and positive control were transferred using a Pintool station (Wako, San Diego, CA). The assay plates were incubated at 37C and 5% CO2 for 24hr. For luciferase read, 4uL of ONE-Glo reagent (Promega Corporation, Madison, WI) was added to each well of the assay plates using Flying Reagent Dispenser (FRD, Aurora Discovery, San Diego, CA) and incubated the assay plates at room temperature for 30min. The luminescence signal was quantified using a ViewLux plate reader (Perkin Elmer, Shelton, CT).
(In general: In qHTS, concentration-response curves come from the screen itself.)
Turning to `CN(C)CCc1c[nH]c2ccc(C[C@H]3COC(=O)N3)cc12`, the Potency result was “inactive”.
Turning to `O=C(O)Cc1ccccc1Oc1ccc(Cl)cc1Cl`, the Potency entry was “inactive”.
The result for `CC12CCCC=C1C(=O)OC2=O` (stereo not given) reads “inactive”; that for `O=P(O)(O)C(O)(Cc1cccnc1)P(=O)(O)O`, “inactive”.
The result for `CCCCC(CC)COC(=O)CC#N` (stereo not given) reads 2.73 µM (active); that for `CCCc1ncc(C(=O)O)s1`, “inactive”.
As for `Cc1ccc(NC(N)=O)cc1`, the Potency result was “inactive”.
The result for `CC(C)(C)c1ccc(C(=O)CCCCl)cc1` reads 26.6 µM (active); that for `O=C(O)CCCCCCCCCC(=O)O`, “inactive”.
For `Cc1cc(N)no1`, the Potency entry is “inactive”.
Consider `Clc1ccc2c(c1)Nc1ccccc1S2`, for which the Potency was 33.5 µM (active).
As for `C=CCN1CCc2nc(N)sc2CC1`, the Potency entry is “inactive”.
On to `CC(C)C(C)C`, for which the Potency result was “inactive”.
On to `O=C(O)/C=C(\CC(=O)O)C(=O)O`, for which the Potency entry was “inactive”.
The result for `CC(C)CC(=O)N[C@H](C(=O)N[C@H](C(=O)N[C@@H](CC(C)C)[C@@H](O)CC(=O)N[C@@H](C)C(=O)N[C@@H](CC(C)C)[C@@H](O)CC(=O)O)C(C)C)C(C)C` (Isovaleryl-VV[Sta]A[Sta]-OH) reads “inactive”; that for `N#CC1(N)CCCCC1`, “inactive”.
For the molecule `C=CC(C)(CCC=C(C)C)OC(=O)C(C)C` (stereo not given), the Potency entry is “inactive”.
On to `OCCC(F)(F)C(F)(F)C(F)(F)C(F)(F)C(F)(F)C(F)(F)F`, for which the Potency entry is “inactive”.
On to `CCCCN=C(N)N=C(N)N`, for which the Potency result was “inactive”.
The result for `CCO[Si](CC(C)C)(OCC)OCC` reads 9.69 µM (active); that for `CCCCCCCCCCCCCCCC/C=C/C1CC(=O)OC1=O` (stereo not given), “inactive”.
The same measure for `O=S(=O)(O)CC(O)CCl` (stereo not given): “inactive”; for `CC/C=C/CCCCCCCCCCOC(C)=O`: “inactive”; for `CCCCNCC`: “inactive”.
The same measure for `CCC(C)SSC(C)CC` (stereo not given): “inactive”.
Turning to `CCCC(=O)OC`, the Potency entry is “inactive”.
The result for `CCC(=O)OCCOc1ccccc1` reads “inactive”; that for `C=CCn1cc[n+](C)c1`, “inactive”.
The same measure for `CCCCOCCCC`: “inactive”; for `CC/C=C\CCOC(=O)c1ccccc1`: “inactive”; for `CC(C)C[P+](C)(CC(C)C)CC(C)C`: “inactive”.
For the molecule `CC(C)(C)C(=O)CC(=O)C(C)(C)C`, the Potency entry is “inactive”.
The result for `CCN1CCN(C(=O)N[C@@H](C(=O)N[C@@H]2C(=O)N3[C@@H]2SC(C)(C)[C@H]3C(=O)O)c2ccccc2)C(=O)C1=O` reads “inactive”; that for `O=S(=O)(O)c1ccc(Cl)cc1`, “inactive”.
Turning to `CC(O)CCCCn1c(=O)c2c(ncn2C)n(C)c1=O` (stereo not given), the Potency result is “inactive”.
The result for `COc1cc(OC)cc(OC)c1` reads “inactive”.
The same measure for `CC(CC(=O)Cl)CC(C)(C)C` (stereo not given): “inactive”; for `CCc1ncc(C)[nH]1`: “inactive”; for `COc1cc(C(=O)NC2CCCNC2)cc(OC)c1OC` (stereo not given): “inactive”.
The result for `O=C1c2ccccc2C(=O)N1CO` reads “inactive”.
